From PubChem BioAssay AID1776 (NMMLSC, 2009)
Among all 190,000 compounds or so, about 490 (0.26%) were called active. What follows is part of a selection rich in actives, with near analogues and random picks from the rest. Values without a mark were called inactive. No stated cut-off is given here; in the data, active means fluorescence above about 89; inactive means the rest.

Assay: green autofluorescence of compounds with GSH beads – biophysical, 488/530 nm, flow cytometry, artefact control, profiling panel (AID 1776);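 further: glutathione beads carrying GST-tagged Bcl family fusion proteins plus one bare bead set; values are compound well signal with DMSO vehicle wells as background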
Details: compound fluorescence 488/530 nm, at 10 µM, stronger effect = higher value

SMILES | fluorescence (KMESF)
Cc1cc(C)cc(C(=O)NC2C(=O)N3C(C(=O)O)=C(CSc4nnc(C)s4)CSC23)c1 (stereo not drawn) | 12
O=c1[nH]c(-c2ccccc2)c(-c2ccccc2)[nH]1 | 20
Nc1nc(SCC(=O)NN(c2ccccc2)c2ccccc2)n[nH]1 | 7
O=C(Cc1c(F)cccc1Cl)Nc1ncc([N+](=O)[O-])s1 | 18
Cc1ccc(CN2CCC(N3CCC(C(=O)NCC4CCCO4)CC3)CC2)o1 (stereo not drawn) | 22
C/C(=N/NC(=S)Nc1ccccc1)c1ccc2c(c1)OCO2 | 5
CNc1ccc(NC(C)=O)cc1[N+](=O)[O-] | 13
Cc1ccc(Cl)cc1NC(=O)COC(=O)CC(C)(C)C | 12
Cc1ccc(C(=O)O)cc1NC(=O)c1ccc(Cn2nc(C)c(Cl)c2C)o1 | 15
Cc1cc(SCC(=O)NCCN2C(=O)CSC2=O)nc2ccccc12 | 15
COc1cc(OC)c(C(=O)N2CCCC2)cc1OC | 10
Cc1ccc(S(=O)(=O)NCCC(c2ccccc2)c2ccccc2)cc1C(=O)O | 12
Cc1ccccc1Nc1nc(N)nc(CSc2ccccc2)n1 | 11
Cc1cccc(N2Cc3ccccc3C2=NC(=O)c2ccc(Cl)nc2)c1 | 8
CCOC(=O)C(NC(C)=O)C(=O)Nc1ccc(OC)cc1 (stereo not drawn) | 24
CCOC(=O)Cc1csc(NC(=O)C(C)(C)C)n1 | 28
Cc1nn(C)c(C)c1S(=O)(=O)N1CCC(CO)(Cc2ccc(Cl)cc2)CC1 | 23
CN(C)CC(C)(C)CNC(=O)c1cc(Br)cc(Br)c1O | 12
O=C(NCCCN1CCOCC1)c1ccc(N2CCCC2)c([N+](=O)[O-])c1 | 15
CC(C)C1C2=C(CC(C)(C)CC2=O)ON1c1ccccc1 (stereo not drawn) | 52
Cc1scc(C(=O)NNC(=S)NCC(C)C)c1C | 5
Cc1ccc2c(Cl)c(C(=O)Nc3nn[nH]n3)sc2c1 | 15
CCN(CC)Cc1nc2sc(C)c(C)c2c(=O)[nH]1 | 11
Cc1cccc(-n2cc(CN3CCN(C(=O)c4ncn[nH]4)CC3)c(-c3cccc(F)c3)n2)c1 | 12
NC(=O)c1ccc(N2CCOCC2)nc1 | 10

SMILES | fluorescence (KMESF)
CCCc1c(C)nc2c(Br)cccc2c1Cl | 17
O=C(/C=C/c1cn(-c2ccccc2)nc1-c1ccc2c(c1)OCCO2)NCCCN1CCOCC1 | 15
COc1cccc(/C=C(/CC(=O)Nc2ccc(N3CCOCC3)cc2)c2nc3ccccc3s2)c1 | 13
COC(=O)C1=C(C)N(C)C(=S)NC1c1ccccc1 (stereo not drawn) | 13
CCOc1ccc(S(=O)(=O)N/N=C(\C)c2ccc(Cl)c(Cl)c2Cl)cc1 | 18
CC(C)CC(=O)NC(=S)Nc1ccc(F)cc1F | 10
Cc1ccccc1OCC(O)CN1CCN(c2ccccn2)CC1 (stereo not drawn) | 9
Cc1ccc(-c2cn3cc([N+](=O)[O-])ccc3n2)cc1 | 13
CCCCN1C(=O)/C(=C(/C#N)C(N)=O)c2ccccc21 | 16
O=c1c([N+](=O)[O-])cccn1Cc1ccc(F)cc1Cl | 14
O=C1N/C(=C/c2cccs2)C(=O)N1Cc1ccc(F)cc1 | 18
O=C1/C(=C\c2ccsc2)NC(=S)N1c1ccccc1 | 11
O=C(COc1ccc([N+](=O)[O-])cc1)Nc1ccc(N2CCCC2)cc1 | 9
CCc1ccc2ncc(C(=O)c3ccccc3)c(N3CCOCC3)c2c1 | 15
CCN(c1ccccc1)S(=O)(=O)c1ccc(N)cc1 | 14
Cc1ccc(Cl)cc1NC(=O)C1CCN(S(C)(=O)=O)CC1 | 13
CCc1ccc(CN2C(=O)c3ccccc3C2C(=O)NCC2CCCO2)cc1 (stereo not drawn) | 14
NC(=O)Cc1ccc2sc(-c3ccccc3)nc2c1 | 4
Cc1cc(C)nc(NNC2=CC(=O)CC(C)(C)C2)n1 | 16
CC(C)(C)NC(=O)CN1CCC(NC(=O)C23CC4CC(CC(C4)C2)C3)CC1 | 20
CCOC(=O)c1sc(NC(=O)CSc2nc3c(c(=O)n2-c2ccccc2)SCC3)c(C(=O)OCC)c1C | 16
CCOC(=O)C1=C(C)NC(C)=C(C(=O)OCC)C1c1ccccn1 | 252 (active)
CCOc1ccc(S(=O)(=O)N(CC(=O)O)c2ccccc2)cc1 | 264 (active)
CC[C@H]1OC(=O)[C@H](C)[C@@H](O[C@H]2C[C@@](C)(OC)[C@@H](O)[C@H](C)O2)[C@H](C)[C@@H](O[C@@H]2O[C@H](C)C[C@H](N(C)C)[C@H]2O)[C@](C)(O)C[C@@H](C)[C@@H]2N[C@@H](COCCOC)O[C@H]([C@H]2C)[C@]1(C)O | 22
O=S(=O)(Nc1cc(S(=O)(=O)N2CCOCC2)ccc1N1CCCC1)c1cccs1 | 19

SMILES | fluorescence (KMESF)
COc1ccccc1-n1c(=S)[nH]c2c(sc(=S)n2-c2ccc(C)cc2C)c1=O | 25
CCOc1ccc(NC(=O)NNC(=O)c2ccc(Cl)cc2Cl)cc1 | 21
Cc1cc([N+](=O)[O-])ccc1NC(=O)c1ccc(NC(=O)C(C)C)cc1 | 17
COc1ccccc1N(C(=O)Cn1nnc2ccccc21)C(C(=O)NCc1ccco1)c1ccc(C)o1 (stereo not drawn) | 248 (active)
CCc1nnc(NC(=O)c2nc3nccc(C)n3n2)s1 | 259 (active)
Cc1ccc(C2NC(C(=O)O)CS2)cc1 (stereo not drawn) | 11
Cc1ccc(CC2S/C(=C(/C#N)C(=O)N3CCOCC3)N(c3ccccc3)C2=O)cc1 (stereo not drawn) | 25
Cc1cccc(OCC(O)CN2CCN(CCN3C(=O)c4cccc5cccc(c45)C3=O)CC2)c1C (stereo not drawn) | 13
COc1cc([C@H](Cc2ccccc2)NC(C)=O)oc(=O)c1 | 18
COc1cc(NC(=O)c2cc([N+](=O)[O-])ccc2Br)ccc1NC(=O)c1ccco1 | 8
COC(=O)CC1=NN(c2nc(C)cc(C)n2)C(=O)C1 | 14
Cc1ccc2[nH]c(C(=O)O)c(NC(=O)c3ccccc3[N+](=O)[O-])c2c1 | 10
CC1CCCCC1NC(=O)CN1CCC(O)(c2ccc3c(c2)OCO3)CC1 (stereo not drawn) | 15
COC(=O)Cc1c(O)ccn(Cc2cccc(C(F)(F)F)c2)c1=O | 11
CC(C)N1CCC(=NNc2ccc([N+](=O)[O-])cc2S(=O)(=O)N2CCOCC2)CC1 | 18
CCCCCc1nnc(NC(=O)c2ccc(=O)n(C)n2)s1 | 16
CCNc1nc(NC(C)C)nc(N2CC(=O)N(CC(=O)OCC)C2=N)n1 | 29
COc1ccc(C(=O)NNc2cc(C)nc(NNC(=O)c3ccc(OC)cc3)n2)cc1 | 11
CC(Oc1ccccc1)C(=O)NN1Cc2ccccc2C1=N (stereo not drawn) | 9
OC(COc1cccc2ccccc12)CN1CCN(c2ccccn2)CC1 (stereo not drawn) | 265 (active)
CCOC(=O)CC(=O)CSc1nc(-c2ccccc2)cc(-c2ccc(Cl)cc2)c1C#N | 8
Cc1nn(-c2ccc([N+](=O)[O-])cc2)c(N)c1-c1ccccc1 | 8
O=C(NCc1cccs1)C(=O)NCC1OCCCN1S(=O)(=O)c1ccc(F)cc1 (stereo not drawn) | 10
Cc1cc(C)nc(Nc2cc([N+](=O)[O-])ccc2C)n1 | 10
O=C(COc1ccc(NC(=O)c2ccccc2[N+](=O)[O-])cc1)c1ccc(F)cc1 | 23

SMILES | fluorescence (KMESF)
CCN1C(=O)/C(=c2\s/c(=C3\Sc4ccccc4N3C)c(=O)n2C)N(C)C1=S | 15
CCN(Cc1ccccc1)C(=O)CN1C(=S)NC(C)(C)CC1C (stereo not drawn) | 20
O=C(Nc1ccccc1F)c1ccccc1-c1ccccc1 | 15
CCC(=O)N1CCC(C(N)=O)(N2CCCCC2)CC1 | 12
CN1CCN(C(=O)N2c3ccccc3CCc3ccccc32)CC1 | 13
O=C(CSc1nc2ccccc2[nH]1)Nc1nc(-c2ccccc2)c(-c2ccccc2)o1 | 12
CCCCN(C(=O)/C=C/c1ccco1)c1c(N)n(CC(C)C)c(=O)[nH]c1=O | 9
S=C(Nc1cccc(Br)c1)N1CCn2cccc2C1c1cccnc1 (stereo not drawn) | 15
Cc1cc([N+](=O)[O-])ccc1NC(=O)C1CCCO1 (stereo not drawn) | 8
CCOc1cc(/C=N/NC(=O)OC)ccc1OCCSc1ccc(Cl)cc1 | 13
CCCCC(NS(=O)(=O)c1ccc(C)cc1)C(=O)Oc1ccc2c3c(c(=O)oc2c1)CCC3 (stereo not drawn) | 11
CCOc1ccccc1/C=N/NC(=O)CNC(=O)COc1ccccc1 | 13
COCCNC(=O)C(c1ccc(C)o1)N(Cc1ccccc1)C(=O)Cn1nnc2ccccc21 (stereo not drawn) | 21
CCO/C=C1\C(=O)N(c2ccc(OCC)cc2)C(=O)c2ccccc21 | 14
O=C(O)Cc1ccc(-c2ccccc2)cc1 | 21
COc1ccc(COC(=O)N/N=C(\C)CC(=O)Nc2ccc(Cl)cc2)cc1 | 5
CCCC(CCC(=O)OC)(C(=O)OCC)c1csc(N)n1 (stereo not drawn) | 262 (active)
CN(C)c1ccnc2sc(C(=O)c3ccccc3)c(N)c12 | 7
COc1ccccc1N(C)S(=O)(=O)c1ccc(Cl)c(C(=O)N2CCC(C(N)=O)CC2)c1 | 11
CCc1cccc(CC)c1NC(=O)COc1ccccc1C(=O)c1cc(C#N)c(=O)n(C2CCCCC2)c1 | 18
CC(C)c1nc(CNC(=O)CC2C(=O)NCCN2Cc2ccoc2)cs1 (stereo not drawn) | 15
COc1ccccc1CNC(=O)CN1CCC(n2cnc3cc(F)ccc32)CC1 | 10
CC1CN(C(=O)CN2C(=O)NC(C)(c3ccccc3)C2=O)CC(C)O1 (stereo not drawn) | 263 (active)
